Compounds with a hit are over-represented: about 19% of the library has one in this group of screens.
Pf growth 96h: P. falciparum growth inhibition at 96 hour, primary screen for plastid delayed-death inhibitors; P. falciparum luciferase reporter growth, 96 h; Potency, µM (titrated, usually from 28.7 µM), most hits filed as inhibitors; hit rate 6.9% among 320,000
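96 h incubation, 37 C, 5% CO2, of luciferase-reporter P. falciparum-infected RBCs (2% hematocrit, 0.05% parasitemia final) with test compounds; endpoint luminescence.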
Pf growth 48h: P. falciparum growth inhibition at 48 hours (one generation). P. falciparum luciferase growth in erythrocytes, 48 h. Potency, µM (top dose mostly 28.7 µM), hits mostly inhibitors. hit rate 5.9% among 310,000. AID 504832
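Luciferase-expressing P. falciparum in infected erythrocytes (2% hematocrit, 0.1% parasitemia final) in RPMI 1640/0.5% Albumax were exposed to compound for 48 hours at 37 C, 5% CO2; growth read as luminescence.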
Cycloheximide cs: counter-screen for Shiga toxin inhibitors: cycloheximide protein synthesis inhibition. hit rate 12% among 300,000. max response, %. cell reporter, cycloheximide protein synthesis inhibition counterscreen. AID 2314; in the data active = max response mostly above about 13%, no sharp cut-off; inactive = mostly below about 14%; note: read at 38.3 µM for the half of the compounds with a filed dose
AMA1-RON2 inh: disrupts binding of P. falciparum AMA1 to RON2; AlphaScreen AMA1-biotinylated RON2 peptide binding; Potency, µM (highest dose often 58.2 µM), usual class: inhibitors; hit rate 0.2% among 360,000; note: nearly all actives have a fitted effect of over 45% in size
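AMA1 (3D7) with his tag at 25 nM final met compounds first, then biotinylated RON2 peptide at 25 nM; detection used donor plus acceptor beads, 10 µg/mL apiece, read by AlphaScreen after 30 min at room temperature.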
SARS PLP yeast: inhibitors of SARS-CoV papain-like protease in yeast. AID 485353. Potency, µM (titrated, usually from 32.9 µM), most hits filed as activators. hit rate 0.19% among 330,000. S. cerevisiae expressing SARS-CoV PLpro, growth rescue; calls by dose curve; note: nearly all actives have a fitted effect of over 55% in size
Shiga inhibitor: Shiga toxin inhibition. Vero cells, Shiga toxin protein synthesis inhibition reporter. inhibition, % at 38.7 µM. hit rate 9.2% among 290,000; in the data active = inhibition mostly above about 28%, no sharp cut-off; inactive = mostly below about 43%
Of the large screens only hits and unclear results are named; the others gave an inactive call. Unless noted, calls come from the whole dose curve; as a rule, active = well fitted curve in the direction sought with a large enough effect; inconclusive = small, poorly fitted or top-dose-only effect, or another doubt; inactive = no such curve, though single readings can be large; an effect the other way counts as inactive or inconclusive.

COC(=O)CNC(=O)C1CCN(c2nc(C)cc(C)n2)CC1	none
CCC(=O)N=c1sc2ccccc2n1-c1ccccc1	none
Cc1cc(S(=O)(=O)N2CCCOC2CNC(=O)C(=O)NCc2cccs2)ccc1F (stereo not drawn)	Pf growth 96h inconclusive
COC(=O)C1=C(NC(=O)c2cccs2)CCS1	Pf growth 96h 9.28µM, Pf growth 48h inconclusive (no result: AMA1-RON2 inh)
C=CCN(c1ccccc1)S(=O)(=O)c1cccc(C(=O)NCC(c2ccc(OC)cc2)N2CCCCC2)c1 (stereo not drawn)	Pf growth 96h inconclusive, Pf growth 48h 10µM (no result: Cycloheximide cs, Shiga inhibitor)
Cc1ccc(C(C)C)c(OCc2ccc(C(=O)N/N=C/c3ccc(O)c(O)c3)cc2)c1	Pf growth 96h inconclusive, Pf growth 48h inconclusive, Cycloheximide cs 14, Shiga inhibitor 59
Cc1ccccc1C(=O)Nc1nnc(-c2ccco2)s1	Cycloheximide cs 38, Shiga inhibitor 69
CCCC(=O)Nc1ccccc1NC(=O)c1ccc2c(c1)OCO2	none
O=C(NCc1ccco1)c1cc2cc(Br)ccc2o1	Pf growth 96h inconclusive, Cycloheximide cs 34.5, Shiga inhibitor 86.6
CCc1nc2c(OCc3ccc(OC(F)F)cc3)cccn2c1N(C)C(=O)c1ccc(OC)cc1	none (no result: Pf growth 96h, Pf growth 48h, Cycloheximide cs, SARS PLP yeast, Shiga inhibitor)
CCC1(CC)Cc2ccccc2C2=C(C(=O)N3CCCCC3)C(=O)C(=O)N21	none
CC(=O)n1nc(-c2ccccc2)nc1NCc1ccc(N(C)C)cc1	Pf growth 96h inconclusive, Cycloheximide cs 44.8, AMA1-RON2 inh 8.91µM, Shiga inhibitor 67.6
COc1cc(CC2COC(c3ccc(O)c(OC)c3)C2COC(C)=O)ccc1O (stereo not drawn)	Pf growth 96h 10µM, AMA1-RON2 inh inconclusive
COc1ccc(Nc2nc(NN)nc(Nc3ccc(OC)cc3)n2)cc1	Pf growth 96h 3.3µM, Pf growth 48h 9.3µM (no result: Shiga inhibitor)
CC(=O)Nc1ccc(NC(=O)c2ccccc2S(=O)(=O)c2ccc([N+](=O)[O-])cc2)cc1	none
O=C(Nc1ccc(NC(=O)C23CC4CC(CC(C4)C2)C3)cn1)c1ccco1	Pf growth 96h inconclusive, Cycloheximide cs 48.3, Shiga inhibitor 69.3
Cc1coc2c(C)c3oc(=O)c(CCC(=O)NCCCn4ccnc4)c(C)c3cc12	Pf growth 96h inconclusive, Pf growth 48h 10µM
CC(C)CCNC(=O)CCc1nnc(COc2ccccc2)o1	Pf growth 96h inconclusive
CCCCC(=O)Nc1nc2ccc(C(=O)OC)cc2s1	Cycloheximide cs 27.0, Shiga inhibitor 96.6
Cc1ccc(SCCC(=O)N/N=C/c2ccccc2O)cc1	Pf growth 96h inconclusive, Pf growth 48h 15µM, SARS PLP yeast inconclusive
O=C(Nc1cccc(-c2nc3ccccc3s2)c1)c1cc(-n2cnnc2)ccc1Cl	Cycloheximide cs 30
CCOC(=O)c1ccc(-c2ccc(C=O)o2)cc1	Cycloheximide cs 48, Shiga inhibitor 80
Cn1cc(Br)c(C(=O)NNC(=O)c2ccccc2)n1	Pf growth 96h inconclusive
Cc1ccc(/C=C(\C#N)C(=O)N2CCCC2)c(C)c1	Cycloheximide cs 37, Shiga inhibitor 125
COc1cc(C(=O)OCCCN2CCOCC2)ccc1O	Cycloheximide cs 17
CCN(CC)C(=O)c1sc(NC(=O)c2ccc3c(c2)OCO3)c(C(N)=O)c1C	Cycloheximide cs 42 (no result: SARS PLP yeast)
CNC(=S)NNC(=O)c1sc2cc(C(F)(F)F)cnc2c1-c1cccnc1	Pf growth 96h inconclusive, Pf growth 48h inconclusive
CCc1ccccc1NC(=O)COc1ccc2c(c1)OCO2	Cycloheximide cs 14.8, Shiga inhibitor 46.9
OCCCNc1ncnc2c1ncn2[C@H]1CN(Cc2ccc3c(c2)OCO3)C[C@@H](CO)O1	none (no result: Pf growth 96h, Pf growth 48h, Cycloheximide cs, SARS PLP yeast, Shiga inhibitor)
N#CCCCSc1ncccc1-c1nc2ccccc2[nH]1	Cycloheximide cs 28 (no result: Pf growth 96h)
Nc1nnc(SCCOc2ccc(Br)cc2)s1	Cycloheximide cs 18.4 (no result: Pf growth 96h)
COc1ccc(S(=O)(=O)O/N=C2\CCCc3ccccc32)cc1	none (no result: Pf growth 48h)
O=c1[nH]c2ccccc2c(O)c1-c1cc2ccccc2oc1=O	none (no result: AMA1-RON2 inh)
CN1CCC(N(C)S(=O)(=O)c2ccc(NC(=O)COc3ccc(Cl)cc3)cc2)CC1	Pf growth 96h 4.15µM, Pf growth 48h 8.28µM (no result: Cycloheximide cs, Shiga inhibitor)
